Out of some 190,000 compounds screened, about 790 (0.42%) were called active.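 How the source made its calls: active means inhibition above a set limit, the median over all tested compounds plus 3 SD (cut at about 9.5% in these data); inconclusive means no clear call, values can overlap the other calls; inactive means the rest.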 The entries come from a sample that favours actives as a whole.
The compounds below were run on HMG-CoA reductase (Enterococcus faecalis, mvaE) (assay: class II HMG-CoA reductase enzyme inhibition – biochemical, Enterococcus faecalis, primary screen (AID 1066;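 further: enzyme runs in reverse so mevalonate oxidation gives rising NADPH absorbance; 0% = complete reaction with DMSO and 100% = background rate lacking mevalonate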)). Details: purified E. faecalis HMGR, NADPH absorbance 340 nm kinetic; at 10 µM; stronger effect = higher value.

**Q.** For `O=C1c2ccccc2NC(c2ccccn2)N1NS(=O)(=O)c1ccccc1` (stereo not given), which inhibition is on record?
**A.** The inhibition was -5.78% (inactive).

**Q.** With `S=c1[nH]ccn1-c1ccc(Cl)cc1` as the compound, how does the inhibition read?
**A.** Its inhibition is -3.58% (inactive).

**Q.** `COc1ccc(C(=O)NC2CCN(C(=S)Nc3ccccc3)CC2)cc1` was tested. Which inhibition did it give?
**A.** The inhibition was -0.68% (inactive).

**Q.** How did the inhibition turn out when `O=C1c2ccccc2C(=O)N1CCC(c1ccccc1)c1ccco1` (stereo not given) was run?
**A.** Its inhibition is -3.81% (inactive).

**Q.** For `O=C(Oc1ccccc1)c1ccc2nccnc2c1`, which inhibition is on record?
**A.** The inhibition was -2.55% (inactive).

**Q.** With `CC(CCn1cccn1)NC(=O)CCc1nnc(CCc2ccccc2)o1` (stereo not given) as the compound, how does the inhibition read?
**A.** Its inhibition is -1.69% (inactive).

**Q.** `CCCOc1ccc(N2C(=O)CC(N(CCc3ccc(S(N)(=O)=O)cc3)C(C)=O)C2=O)cc1` (stereo not given) was tested. Which inhibition did it give?
**A.** The inhibition was -5% (inactive).

**Q.** Which inhibition does the source give for `CCCn1c(=S)[nH]c2ccc(C(F)(F)F)cc21` here?
**A.** Its inhibition is -3.38% (inactive).

**Q.** For `COc1cc(/C=C2/C(=O)ON=C2C)ccc1OCc1ccccc1F`, which inhibition is on record?
**A.** The inhibition was -4.22% (inactive).

**Q.** How did the inhibition turn out when `Cc1cc(C)c2nc(-c3cccnc3)cc(C(=O)Nc3ccc(S(=O)(=O)Nc4onc(C)c4C)cc3)c2c1` was run?
**A.** Its inhibition is -2.12% (inactive).

**Q.** How did the inhibition turn out when `Cc1cccc(OCC(=O)Nc2ccccc2F)c1` was run?
**A.** Its inhibition is -6.74% (inactive).

**Q.** `Cc1nn(CCOc2ccc(Br)cc2)c(C)c1[N+](=O)[O-]` was tested. Which inhibition did it give?
**A.** Its inhibition is -5.05% (inactive).

**Q.** How did the inhibition turn out when `COc1cc(Cl)c(C)cc1NC(=O)[C@@H]1CCCN1C(=O)c1cccs1` was run?
**A.** Its inhibition is -6.68% (inactive).

**Q.** With `CC1(C)CCc2nc(SCc3ccccc3)c(C#N)cc2C1` as the compound, how does the inhibition read?
**A.** The inhibition was 13.3% (active).

**Q.** For `C/[N+]([O-])=C\c1ccc([N+](=O)[O-])o1`, which inhibition is on record?
**A.** Its inhibition is 11% (active).

**Q.** Which inhibition does the source give for `CN(C)/C=C/C(=O)c1cnc2sccn2c1=O` here?
**A.** The inhibition was 2.25% (inactive).

**Q.** How did the inhibition turn out when `Cc1cc(C(=O)N/N=C/c2cc([N+](=O)[O-])cc(C)c2O)n[nH]1` was run?
**A.** Its inhibition is 1.28% (inactive).

**Q.** `COc1cc(NC(=S)N2CCCC(C)C2)cc(OC)c1OC` (stereo not given) was tested. Which inhibition did it give?
**A.** The inhibition was 0.35% (inactive).

**Q.** Which inhibition does the source give for `COc1cc(NC(=O)c2ccccc2NS(=O)(=O)c2ccc(Cl)s2)cc(OC)c1` here?
**A.** The inhibition was -0.12% (inactive).

**Q.** `CCOC(=O)C1(Cc2cccc(OC)c2)CCN(C(C)CC(C)(C)O)CC1` (stereo not given) was tested. Which inhibition did it give?
**A.** Its inhibition is -0.39% (inactive).

**Q.** How did the inhibition turn out when `CN(C)/C=C(/C(=O)c1ccc(Cl)cc1)S(=O)(=O)c1ccccc1` was run?
**A.** The inhibition was -1.53% (inactive).

**Q.** How did the inhibition turn out when `O=Cc1ccc(Oc2cccc(C(F)(F)F)c2)nc1` was run?
**A.** The inhibition was -2.83% (inactive).

**Q.** Which inhibition does the source give for `CC(=O)N1CCN(S(=O)(=O)c2ccc(C)c([N+](=O)[O-])c2)C1C(C)C` (stereo not given) here?
**A.** Its inhibition is 15.5% (active).

**Q.** How did the inhibition turn out when `CCOc1ccccc1N1CCN(C(=S)Nc2ccc(S(N)(=O)=O)cc2)CC1` was run?
**A.** Its inhibition is -3.56% (inactive).

**Q.** `COCCN(C(=O)C(C)C)c1nnc(-c2ccc(C(C)(C)C)cc2)s1` was tested. Which inhibition did it give?
**A.** Its inhibition is -2.5% (inactive).

**Q.** How did the inhibition turn out when `CCCCc1ccc(NC(=S)NCCCN2CCOCC2)cc1` was run?
**A.** Its inhibition is 9.74% (active).

**Q.** Which inhibition does the source give for `CCC(C)(C)NC(=O)CN(Cc1cccs1)C(=O)CNS(=O)(=O)c1ccc(F)cc1` here?
**A.** The inhibition was -1.17% (inactive).

**Q.** How did the inhibition turn out when `C/C(=N\NC(=O)NC1CCCCC1)c1ccc(OC(F)F)cc1OC(F)F` was run?
**A.** Its inhibition is -0.33% (inactive).

**Q.** How did the inhibition turn out when `Cc1[nH]c2ccccc2c1/C=C(/C#N)C(=O)NC(C)C` was run?
**A.** Its inhibition is -0.57% (inactive).

**Q.** `CC(=O)Oc1ccccc1C1=NN(C(C)=O)C(c2ccccc2)C1` (stereo not given) was tested. Which inhibition did it give?
**A.** Its inhibition is -1.75% (inactive).

**Q.** For `CN1C(=O)/C(=C/c2ccc(C(=O)NC3CCCC3)cc2)Oc2ccccc21`, which inhibition is on record?
**A.** Its inhibition is -13.4% (inactive).

**Q.** How did the inhibition turn out when `COc1ccc(NC(=O)c2ccccc2CC[N+](=O)[O-])cc1` was run?
**A.** Its inhibition is -3.38% (inactive).

**Q.** With `COc1ccc(NC(=O)N2CCCC(c3nc(-c4ccc(F)cc4)no3)C2)cc1` (stereo not given) as the compound, how does the inhibition read?
**A.** Its inhibition is 1.89% (inactive).

**Q.** With `C=CCn1c(=NC(=O)c2cccs2)sc2cc(NC(C)=O)ccc21` as the compound, how does the inhibition read?
**A.** The inhibition was -0.47% (inactive).

**Q.** Which inhibition does the source give for `CCOc1ccc(-c2ccc(SCC(=O)N3CCOCC3)nn2)cc1` here?
**A.** The inhibition was -2.28% (inactive).

**Q.** With `Cc1cc(C(=O)COC(=O)C2CC2)c(C)n1-c1ccc(F)cc1` as the compound, how does the inhibition read?
**A.** Its inhibition is 2.01% (inactive).

**Q.** For `COC(=O)c1ccccc1NS(=O)(=O)c1ccc2[nH]c(=O)[nH]c2c1`, which inhibition is on record?
**A.** Its inhibition is -1.55% (inactive).

**Q.** With `Cc1ccc(SCCC(=O)NCc2ccccn2)cc1` as the compound, how does the inhibition read?
**A.** The inhibition was 1.33% (inactive).

**Q.** With `COc1cc(NC(=O)N2CCOCC2)cc(OC)c1` as the compound, how does the inhibition read?
**A.** The inhibition was -5.26% (inactive).

**Q.** For `CCOC(=O)C1(O)CC(C)=NN1C(=O)c1cccc(Br)c1` (stereo not given), which inhibition is on record?
**A.** Its inhibition is 16.5% (active).

**Q.** For `N/C(Cc1ccc([N+](=O)[O-])cc1)=N\OC(=O)C1CCCCC1`, which inhibition is on record?
**A.** Its inhibition is 5.63% (inactive).

**Q.** Which inhibition does the source give for `COc1ccc(N2C(=O)C(Cc3ccccc3)NC2=S)cc1` (stereo not given) here?
**A.** Its inhibition is -5.65% (inactive).

**Q.** `O=C(Cc1ccc([N+](=O)[O-])cc1)N/N=C/c1ccco1` was tested. Which inhibition did it give?
**A.** The inhibition was 3.38% (inactive).

**Q.** Which inhibition does the source give for `COc1ccc(NC(=O)c2sc(N)nc2-c2ccccc2)cc1` here?
**A.** Its inhibition is 3.25% (inactive).

**Q.** With `O=C(CCc1ccccc1)Nc1ccc(NC(=O)C2CCCCC2)nc1` as the compound, how does the inhibition read?
**A.** The inhibition was -5.74% (inactive).

**Q.** Which inhibition does the source give for `Cc1ccc(CN2CCN(Cc3cccc(C)n3)CC2CCO)cc1` (stereo not given) here?
**A.** The inhibition was -2.73% (inactive).

**Q.** With `COc1ccc(C(=O)NC2CCN(C(=S)NCCc3ccccc3)CC2)cc1` as the compound, how does the inhibition read?
**A.** The inhibition was 16.3% (active).

**Q.** For `CC(NC(=O)CSc1nc2c(cc1C#N)CN(C)CC2)c1ccccc1` (stereo not given), which inhibition is on record?
**A.** Its inhibition is -4.51% (inactive).

**Q.** For `CC(C)(C)c1csc(NC2=NS(=O)(=O)c3ccccc32)n1`, which inhibition is on record?
**A.** Its inhibition is -4.26% (inactive).

**Q.** Which inhibition does the source give for `N#CC(=C1SC=CS1)c1nc(-c2ccccc2)cs1` here?
**A.** Its inhibition is -4.9% (inactive).

**Q.** How did the inhibition turn out when `CC1=NN(C(=O)c2ccccc2Br)C(O)(c2cccnc2)C1` (stereo not given) was run?
**A.** The inhibition was 0.91% (inactive).

**Q.** Which inhibition does the source give for `CCOC(=O)c1c(NC(=O)c2cccs2)sc(C)c1C` here?
**A.** Its inhibition is 0.72% (inactive).

**Q.** Which inhibition does the source give for `Cc1ccc(C(=O)NCC(=O)O)s1` here?
**A.** Its inhibition is -1% (inactive).

**Q.** `O=C(CCC(=O)NNc1nc2ccccc2c2nc(-c3ccccc3)nn12)NCCCN1CCCC1=O` was tested. Which inhibition did it give?
**A.** Its inhibition is 11.7% (active).

**Q.** For `O=C(CCN1C(=O)c2ccccc2C1=O)NNC(=O)c1ccc(Cl)cc1Cl`, which inhibition is on record?
**A.** The inhibition was -5.06% (inactive).

**Q.** For `Cc1c(NC(=S)NC(=O)CCc2ccccc2)c(=O)n(-c2ccccc2)n1C`, which inhibition is on record?
**A.** The inhibition was -5.41% (inactive).

**Q.** With `COc1cc(/C=N/n2c(C)n[nH]c2=S)ccc1OCc1ccccc1` as the compound, how does the inhibition read?
**A.** Its inhibition is 5.27% (inactive).

**Q.** `COC(=O)C1=C(C)N(C)C(=O)NC1c1ccc([N+](=O)[O-])o1` (stereo not given) was tested. Which inhibition did it give?
**A.** The inhibition was 0.43% (inactive).

**Q.** Which inhibition does the source give for `COc1cc(NS(=O)(=O)c2ccc(NC(=O)CN3C(=O)c4ccccc4C3=O)cc2)ncn1` here?
**A.** Its inhibition is -9.27% (inactive).

**Q.** Which inhibition does the source give for `O=C(COC(=O)CNS(=O)(=O)c1ccccc1)NC12CC3CC(CC(C3)C1)C2` here?
**A.** Its inhibition is -0.89% (inactive).

Source: PubChem BioAssay AID1066 (SRMLSC, 2008)
